# Assay outcomes: PubChem, National Center for Advancing Translational Sciences (NCATS)
# A selection: hits, their analogues and other compounds. The true share with any hit is near 18%.
# TDP1 block = blocks human tyrosyl-DNA phosphodiesterase 1 | Q9NUW8 | recombinant TDP1, AlphaScreen DNA substrate cleavage | Potency, µM (series often up to 130 µM), inactives show at the highest dose activity change, negative = inhibition, hits mostly inhibitors | actives 0.28% (n = 350,000); also: potency is read from the fitted curve at half-maximal effect; % is scaled to controls: 0 for no effect and ±100 for the full control effect; nearly all actives have a fitted effect of over 40% in size
# Target sequence (Q9NUW8 whole entry, looked up): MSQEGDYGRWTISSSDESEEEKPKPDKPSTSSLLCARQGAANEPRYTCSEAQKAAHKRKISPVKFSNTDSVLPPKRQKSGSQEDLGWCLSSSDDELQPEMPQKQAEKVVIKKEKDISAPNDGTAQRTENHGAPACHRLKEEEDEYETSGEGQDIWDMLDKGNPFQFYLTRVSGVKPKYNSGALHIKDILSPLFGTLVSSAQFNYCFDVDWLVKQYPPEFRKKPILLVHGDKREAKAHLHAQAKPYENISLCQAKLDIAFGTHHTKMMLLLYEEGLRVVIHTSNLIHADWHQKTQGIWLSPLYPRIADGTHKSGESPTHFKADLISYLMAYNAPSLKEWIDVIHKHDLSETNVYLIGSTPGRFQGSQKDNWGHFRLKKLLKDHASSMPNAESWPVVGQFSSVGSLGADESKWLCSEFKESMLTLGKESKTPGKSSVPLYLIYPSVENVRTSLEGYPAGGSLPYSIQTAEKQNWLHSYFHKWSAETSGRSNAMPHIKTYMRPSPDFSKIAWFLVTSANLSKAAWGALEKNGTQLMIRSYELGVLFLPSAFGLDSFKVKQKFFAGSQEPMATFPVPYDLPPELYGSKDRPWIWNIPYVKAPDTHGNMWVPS
#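 Recombinant human Tdp1 (E. coli-expressed, 1 nM final) preincubated with compounds 15 min at room temperature, then 5'-biotin/3'-phosphotyrosine-FITC DNA substrate (15 nM final) added for 5 min. AlphaScreen beads (10 ug/ml final) added 10 min; cleavage lowers signal.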
# IL-1B inflam inh = inflammasome signaling inhibition, IL-1 beta readout | THP-1 LPS/ATP IL-1B secretion, AlphaLISA, 16 h; stronger effect = lower value | activity change, % at 57.5 µM | actives 4.7% (n = 360,000) | AID 743279; in the data active = activity change below about -50%; inconclusive = mostly about -30% to -49%; also: % is scaled to controls: 0 for no effect and ±100 for the full control effect
#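 THP-1 cells pretreated 1 hr with compounds (up to 57.5 uM final), then stimulated with LPS (250 ng/mL final) plus ATP (1.25 mM final); secreted IL-1B measured by AlphaLISA after 16 hr, decreased signal indicating inhibition.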
# TGFb inhibitor = inhibitors of TGF-b signaling; Potency, µM (series often up to 46.1 µM), for inactives: at the highest dose activity, negative = inhibition, usual class: inhibitors; HepG2 CAGA-GFP TGF-b/SMAD3 reporter, GFP fluorescence, 18 h; TGF-beta stimulated, 500 pg/mL final; actives 1.2% (n = 410,000); AID 588855; also: potency is read from the fitted curve at half-maximal effect; % is scaled to controls: 0 for no effect and ±100 for the full control effect; nearly all actives have a fitted effect of over 65% in size
#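 Cell-based qHTS in HEPG2 carrying a CAGA-GFP Smad reporter; compounds added before 500 pg/mL final TGF-beta, 18 h incubation at 37 degrees C, GFP fluorescence quantified per cell by imaging cytometry.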
# TDP1 cell CPT = growth inhibition of DT40 Tdp1-/-;hTDP1 cells with camptothecin (screen for TDP1 inhibitors); chicken DT40 Tdp1-/-;hTDP1 cells + 20 nM CPT, ATP luminescence, 48 h; Potency, µM (highest dose often 46.2 µM), inactives show at the highest dose activity change, negative = growth inhibition, actives largely listed as inhibitors; actives 12% (n = 420,000); AID 686979; also: potency is read from the fitted curve at half-maximal effect; % is scaled to controls: 0 for no effect and ±100 for the full control effect; nearly all actives have a fitted effect of over 55% in size
#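 Chicken DT40 Tdp1-/- cells stably complemented with human TDP1 were seeded at 400 cells/well in medium containing 20 nM camptothecin, exposed to pin-transferred compounds, and grown at 37 °C for at least 48 hr. Viability was read as ATP luminescence.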
# HepG2 tox = HepG2 cytotoxicity, counter-screen for TGF-b inhibitors; HepG2 CAGA-GFP viability, ATP luminescence, 18 h; Potency, µM (doses to about 46.1 µM), inactives show at the highest dose activity change, negative = cytotoxicity, usual class: cytotoxic; actives 0.76% (n = 410,000); AID 588856; also: potency is read from the fitted curve at half-maximal effect
#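 HepG2 CAGA-GFP cells (1000/well, DMEM with 1% FBS) received compound, then TGF-beta at 500 pg/mL final, and were incubated 18 hours at 37 degrees C. Viability was read by CellTiter-Glo luminescence. Media-only wells were set as complete cell-killing and DMSO as no toxicity.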
# DT40 TDP1 no CPT = qHTS for Inhibitors of human tyrosyl-DNA phosphodiesterase 1 (TDP1): qHTS in cells in absence of CPT | Potency, µM (titrated, usually from 46.2 µM), without a hit: at the top dose activity change, negative = growth inhibition, actives largely listed as inhibitors | actives 15% (n = 420,000) | AID 686978, 2013 | DT40 Tdp1-/- hTDP1 cells, no CPT, ATP luminescence, 48 h; also: potency is read from the fitted curve at half-maximal effect; % is scaled to controls: 0 for no effect and ±100 for the full control effect; nearly all actives have a fitted effect of over 55% in size
#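 Camptothecin absent (DMSO only). Human TDP1-complemented DT40 knockout cells, 400 cells/well, 37 °C for minimum 48 hr; ATP measured via CellTiter-Glo, 30 min dark incubation, luminescence.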
# * = called active by the depositor; ? = inconclusive; / = not tested or not shown; [ ] = another dose, or the depositor's remark. Unless noted, calls follow the shape of the dose curve; as a rule, active = well fitted curve in the direction sought with a large enough effect; inconclusive = small, poorly fitted or top-dose-only effect, or another doubt; inactive = no such curve, though single readings can be large; an effect the other way counts as inactive or inconclusive.
SMILES,TDP1 block,IL-1B inflam inh,TGFb inhibitor,TDP1 cell CPT,HepG2 tox,DT40 TDP1 no CPT
Cc1c(C(=O)N2CCCC2)c(S(=O)(=O)N2CCN(c3ccccc3F)CC2)c(C)n1C,4%,25,14%,4%,8%,-1%
Clc1ccc(-c2nc3ccccn3c2CN2CCCCC2)cc1,4%,5,-6%,?,2%,?
CC(=O)OCC(=O)C1(O)CCC2C3CC(F)C4=CC(=O)CCC4(C)C3C(O)CC21C (centres undefined),/,/,-10%,-17%,-4%,-27%
COCCN1C(=O)C(CC(=O)Nc2ccc(C(C)=O)cc2)SC1=Nc1ccccc1 (centres undefined),3%,15,-3%,16µM*,9%,?
O=C(c1cnccn1)N1CCC2(CC1)CN(Cc1ccccc1)C2,/,/,/,4%,/,0%
CCOCCCNC(=O)c1cc2c(-c3ccc(OC)c(OC)c3)nn(C)c2s1,0%,/,0%,7.3µM*,-24%,18µM*
COc1ccc(-c2cc(C(F)(F)F)n3nc(C(=O)N4CCN5CCCC5C4)cc3n2)cc1OC (centres undefined),/,-24,0%,?,-40%,?
CCN(CC)S(=O)(=O)c1ccc2c(c1)N(CC(=O)N1CCN(c3ccccc3F)CC1)C(=O)CO2,1%,/,15%,/,-11%,/
COc1ccc(N2CCN(C(=O)CNC(=O)Cc3ccc(Cl)cc3)CC2)cc1,5%,0,-27%,5.2µM*,-7%,5.8µM*
O=C(O)COc1ccc(/C=C/C(=O)c2ccc(C3CCCCC3)cc2)cc1,/,-101*,1%,?,-9%,18µM*
CCN(CC)S(=O)(=O)c1ccc(NC(=O)CCc2c(C)nc3cc(-c4ccc(Cl)cc4)nn3c2C)cc1,6%,/,0%,4.6µM*,-7%,3.7µM*
CCN(C(=O)COC(=O)CCc1c[nH]c2ccccc12)c1c(N)n(Cc2ccccc2)c(=O)[nH]c1=O,/,4,-6%,8%,-3%,-5%
Cc1cccnc1Nc1nc(-c2ccc(O)c(O)c2)cs1,14%,0,?,3.3µM*,-33%,3.7µM*
COc1ccc(NS(=O)(=O)c2cccc(NC(=O)c3ccc(Cl)nc3)c2)cc1,5%,-9,?,1.2µM*,1%,3.3µM*
Cc1n[nH]c(=O)c2c(NC(=O)CSc3ccccc3Cl)oc(C)c12,6%[0.505 µM],-8,4%,5%,-2%,-21%
O=C(COc1ccc(C(=S)N2CCOCC2)cc1)N1CCOCC1,5%,17,-7%,1%,20%,4%
COc1ccc(Cl)cc1N(C)c1nc(N2CCN(S(=O)(=O)c3ccc(C)cc3)CC2)c2ccccc2n1,/,/,/,8.9µM*,/,6.3µM*
Cc1ccc(C(=O)COC(=O)C(Cc2c[nH]c3ccccc23)NC(=O)c2ccc(C(C)(C)C)cc2)cc1 (centres undefined),0%,/,0%,18µM*,-38%,23µM*
CCCc1nc2ccc(NC(C)=O)cc2c(=O)n1Cc1ccc(Cl)cc1,1%,?,-9%,?,-14%,23µM*
CCCN(CCC)C(=O)/C=C/c1cccc([N+](=O)[O-])c1,3%,0,-4%,?,0%,?
CS(=O)(=O)Oc1ccc2c(c1)O/C(=C\c1cccc([N+](=O)[O-])c1)C2=O,/,-5,-2%,-4%,2%,-12%
CCCCN(CC)C(=O)CCn1c(=O)c2cccn2c2cccnc21,-3%,/,-21%,?,-11%,18µM*
CC(C)(C)c1cc(C(=O)NNC(=O)c2ccc(Cl)cc2)no1,3%,-10,10%,16%,10%,-2%
Nc1c(Cl)cc(/C=C2\C=Cc3ccccc32)cc1Cl,/,/,-14%,?,-49%,?
